Calls of active or inactive are those of the source.
Assays:
[1] = tested on: PRMT1 (protein arginine N-methyltransferase 1); experiment: small molecules binding arginine methyltransferase PRMT1 – biochemical, small-molecule microarray, 635 nm fluorescence, primary screen (AID 1088); conditions: higher = more signal;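 note: binding of Prmt1 protein to compounds spotted on small-molecule microarray slides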
[2] = growth effects on S. cerevisiae YJM789 – YJM789 clinical isolate, OD600, 24 h, basal, primary screen (AID 1089); conditions: higher = more signal, called active from +8 up or from −8 down;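 note: growth of clinical yeast isolate S. cerevisiae YJM 789 seeded 1000 cells per well; test concentration not given here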
[3] = S. pombe growth modifiers, basal conditions – strain 972, OD600, 24 h, no modulator, primary screen (AID 1090);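 note: basal condition with compound alone and no growth modifier present; test concentration not given here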; conditions: S. pombe 972 growth, higher = more signal, called active from +8 up or from −8 down
[4] = budding yeast growth modifiers under rapamycin – strain BY4716, OD600, 96 h, primary screen (AID 1091); note: test concentration not given here; conditions: S. cerevisiae BY4716 + rapamycin, higher = more signal, called active from +8 up or from −8 down
[5] = molecular target: Torsin-1A-interacting protein 2 (Homo sapiens) (UniProt Q8NFQ8); experiment: small molecules binding lysate-expressed LULL1 – cell lysate, human LULL1 lysate, 635/667 nm fluorescence, primary screen (AID 1092); conditions: small-molecule microarray, hLULL1 lysate binding, 635 nm fluorescence; higher = more signal;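 note: probe is lysate of COS7 cells overexpressing human LULL1; score merges per-feature 667 nm fluorescence with signal-to-noise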
Chain of Torsin-1A-interacting protein 2 (Homo sapiens) (Q8NFQ8 whole entry, looked up): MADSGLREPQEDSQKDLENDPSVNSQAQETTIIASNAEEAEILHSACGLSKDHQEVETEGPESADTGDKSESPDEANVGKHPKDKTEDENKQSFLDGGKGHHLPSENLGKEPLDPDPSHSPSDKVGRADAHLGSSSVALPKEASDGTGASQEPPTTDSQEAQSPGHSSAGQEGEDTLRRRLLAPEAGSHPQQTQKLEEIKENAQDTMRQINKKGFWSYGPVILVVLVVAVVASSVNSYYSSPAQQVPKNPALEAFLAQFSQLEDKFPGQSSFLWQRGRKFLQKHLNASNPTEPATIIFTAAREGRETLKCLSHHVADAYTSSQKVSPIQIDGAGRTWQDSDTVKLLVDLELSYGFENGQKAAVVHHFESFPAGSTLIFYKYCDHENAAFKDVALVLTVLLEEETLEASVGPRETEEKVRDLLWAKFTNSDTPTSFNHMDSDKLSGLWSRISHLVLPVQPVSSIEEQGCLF

[6] = optical density change of DRC41 E. coli – strain DRC41, OD650, 24 h, E. coli filamentation project, primary screen (AID 1093);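 note: MC1000 strain lacking acrAB efflux and sulA so SOS filamentation is blocked; test concentration not given here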; conditions: E. coli DRC41 growth, higher = more signal, called active from +8 up or from −8 down
[7] = probe aLefty2 binding to arrayed compounds – biochemical, biotinylated probe, 635/667 nm fluorescence, primary screen (AID 1094); conditions: small-molecule microarray, higher = more signal;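 note: score merges spot fluorescence near 667 nm with spot signal-to-noise ratio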
[8] = tested on: Noggin (protein binding on small-molecule microarray); experiment: small molecules binding Noggin protein – biochemical, 635/667 nm fluorescence, primary screen (AID 1095); conditions: 635 nm fluorescence, higher = more signal;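 note: score merges 667 nm feature fluorescence with signal to noise over triplicate slides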
[9] = molecular target: Neurogenic locus notch homolog protein 3 (Homo sapiens) (UniProt Q9UM47); experiment: small molecules binding NOTCH3 protein – biochemical, 635/667 nm fluorescence, primary screen (AID 1096); conditions: small-molecule microarray, 635 nm fluorescence, higher = more signal
Chain of Neurogenic locus notch homolog protein 3 (Homo sapiens) (Q9UM47 whole entry, looked up): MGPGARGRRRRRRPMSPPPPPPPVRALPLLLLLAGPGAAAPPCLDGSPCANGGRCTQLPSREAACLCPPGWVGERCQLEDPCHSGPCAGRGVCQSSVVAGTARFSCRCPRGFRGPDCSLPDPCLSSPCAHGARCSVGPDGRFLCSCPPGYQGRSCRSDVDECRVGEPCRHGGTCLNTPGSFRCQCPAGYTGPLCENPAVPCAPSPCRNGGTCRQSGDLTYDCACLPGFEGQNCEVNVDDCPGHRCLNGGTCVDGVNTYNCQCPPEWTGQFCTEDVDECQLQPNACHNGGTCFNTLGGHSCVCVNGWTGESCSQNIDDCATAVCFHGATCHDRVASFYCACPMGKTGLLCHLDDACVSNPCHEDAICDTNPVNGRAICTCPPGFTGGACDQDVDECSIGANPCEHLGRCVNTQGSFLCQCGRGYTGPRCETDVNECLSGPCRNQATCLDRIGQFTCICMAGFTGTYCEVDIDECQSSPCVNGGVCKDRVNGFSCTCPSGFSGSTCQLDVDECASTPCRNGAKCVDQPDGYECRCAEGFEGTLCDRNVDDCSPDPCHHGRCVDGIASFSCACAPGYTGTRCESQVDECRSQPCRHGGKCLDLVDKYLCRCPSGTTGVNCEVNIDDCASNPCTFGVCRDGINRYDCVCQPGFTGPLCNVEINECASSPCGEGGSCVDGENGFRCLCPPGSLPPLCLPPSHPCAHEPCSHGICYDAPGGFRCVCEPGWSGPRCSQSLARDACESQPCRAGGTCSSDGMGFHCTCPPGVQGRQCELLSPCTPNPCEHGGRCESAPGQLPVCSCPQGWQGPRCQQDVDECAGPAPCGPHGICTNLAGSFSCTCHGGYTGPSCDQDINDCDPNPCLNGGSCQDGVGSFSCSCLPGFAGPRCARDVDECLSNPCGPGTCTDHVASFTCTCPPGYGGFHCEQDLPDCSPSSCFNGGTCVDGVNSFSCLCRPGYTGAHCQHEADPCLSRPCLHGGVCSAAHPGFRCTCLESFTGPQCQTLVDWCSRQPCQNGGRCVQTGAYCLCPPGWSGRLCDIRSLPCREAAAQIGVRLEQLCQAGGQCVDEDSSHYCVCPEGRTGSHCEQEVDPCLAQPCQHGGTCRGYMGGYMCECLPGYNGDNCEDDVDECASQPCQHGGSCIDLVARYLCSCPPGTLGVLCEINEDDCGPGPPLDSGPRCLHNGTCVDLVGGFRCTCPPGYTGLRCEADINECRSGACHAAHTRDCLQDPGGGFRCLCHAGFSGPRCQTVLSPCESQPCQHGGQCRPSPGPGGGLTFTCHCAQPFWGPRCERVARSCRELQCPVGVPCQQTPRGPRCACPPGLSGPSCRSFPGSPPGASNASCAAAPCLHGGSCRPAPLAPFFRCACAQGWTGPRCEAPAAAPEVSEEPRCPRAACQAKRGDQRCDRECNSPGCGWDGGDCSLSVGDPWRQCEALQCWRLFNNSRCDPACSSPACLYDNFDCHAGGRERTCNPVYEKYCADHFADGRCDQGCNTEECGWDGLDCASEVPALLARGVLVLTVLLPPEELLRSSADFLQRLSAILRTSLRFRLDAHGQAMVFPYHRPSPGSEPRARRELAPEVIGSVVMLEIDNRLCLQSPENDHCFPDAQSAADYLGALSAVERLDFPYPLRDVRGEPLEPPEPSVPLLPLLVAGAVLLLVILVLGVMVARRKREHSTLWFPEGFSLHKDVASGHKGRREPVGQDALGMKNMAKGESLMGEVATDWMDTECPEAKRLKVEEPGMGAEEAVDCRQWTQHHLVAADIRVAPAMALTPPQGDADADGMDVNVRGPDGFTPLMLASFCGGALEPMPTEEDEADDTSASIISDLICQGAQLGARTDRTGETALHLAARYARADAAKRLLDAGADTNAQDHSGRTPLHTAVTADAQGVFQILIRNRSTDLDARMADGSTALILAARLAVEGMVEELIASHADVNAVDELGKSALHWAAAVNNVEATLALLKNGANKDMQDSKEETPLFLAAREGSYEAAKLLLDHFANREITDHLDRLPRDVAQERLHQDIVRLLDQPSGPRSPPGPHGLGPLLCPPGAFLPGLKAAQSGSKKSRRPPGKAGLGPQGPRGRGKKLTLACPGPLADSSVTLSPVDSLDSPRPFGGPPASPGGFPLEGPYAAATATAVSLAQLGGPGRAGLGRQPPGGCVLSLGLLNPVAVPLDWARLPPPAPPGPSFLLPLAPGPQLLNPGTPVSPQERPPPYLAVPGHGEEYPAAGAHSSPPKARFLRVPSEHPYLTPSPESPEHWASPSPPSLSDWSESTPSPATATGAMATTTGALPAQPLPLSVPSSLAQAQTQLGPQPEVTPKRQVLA

[10] = probe aEGFR binding to arrayed compounds – biochemical, biotinylated probe, 635/667 nm fluorescence, primary screen (AID 1097); conditions: small-molecule microarray, higher = more signal;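 note: probe is a biotinylated anti-EGFR antibody binding compounds printed on slides; score combines fluorescence near 667 nm and signal to noise of each spot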

SMILES: CCOC(=O)CCN1C(=O)[C@H]2[C@H]3[C@H](O)[C@H](O)CC(=NOC[C@@H](O)COCc4ccco4)[C@@H]3CC[C@H]2C1=O
- composite z-score [1]: 0.163
- z-score [2]: 0.133 (inactive)
- z-score [3]: -0.226 (inactive)
- z-score [4]: -0.0839 (inactive)
- composite z-score [5]: 0.545
- z-score [6]: 0.383 (inactive)
- composite z-score [7]: 0.0814
- composite z-score [8]: -0.298
- composite z-score [9]: -0.62
- composite z-score [10]: -0.0764

SMILES: COc1ccc(-c2ccc3c(n2)CCCN3CC(O)CN2CCCc3nc(C)c(C)cc32)cc1 (stereo not given)
- composite z-score [1]: 1.43
- z-score [2]: 0.0222 (inactive)
- z-score [3]: -0.411 (inactive)
- z-score [4]: -1.43 (inactive)
- composite z-score [5]: 1.13
- z-score [6]: 0.682 (inactive)
- composite z-score [7]: 0.429
- composite z-score [8]: 0.824
- composite z-score [9]: 1.1
- composite z-score [10]: 0.243

SMILES: COc1ccc(O[C@H]2C=C[C@@H](c3ccccc3)O[C@@H]2COC(=O)N2CCCCC2)cc1
- composite z-score [1]: 0.38
- z-score [2]: 0.523 (inactive)
- z-score [3]: -0.897 (inactive)
- z-score [4]: 0.156 (inactive)
- composite z-score [5]: -0.616
- z-score [6]: 0.555 (inactive)
- composite z-score [7]: 0.0116
- composite z-score [8]: 0.0935
- composite z-score [9]: -1.08
- composite z-score [10]: -0.0527

— PubChem BioAssay
